# Source: PubChem BioAssay (Tox21)
# A number with no mark means an inactive call. Records with an inconclusive call do not appear. Entries that show only a call come without a potency. Active and inactive are the calls of the source. Unless noted, calls come from the whole dose curve; as a rule, active = well fitted curve in the direction sought with a large enough effect in the repeat runs; inconclusive = weak or mixed curves; inactive = no such curve, though single readings can be large; an effect the other way counts as inactive or inconclusive.
# What was measured:
# [1] = molecular target: Progesterone receptor (Homo sapiens) (UniProt P06401); assay: qHTS assay to identify small molecule agonists of the progesterone receptor (PR) signaling pathway (AID 1346784; calls by dose curve; note: nearly all actives have a fitted effect of over 30% in size)
# Outline: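 Agonist qHTS: compounds pinned onto 3,000 PR-UAS-bla HEK 293T cells per well in charcoal-stripped serum medium, 16hr at 37C, then beta-lactamase activity measured by LiveBLAzer FRET fluorescence after 2 hours at room temperature.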
# [2] = molecular target: Progesterone receptor (Homo sapiens) (UniProt P06401); assay: qHTS assay to identify small molecule antagonists of the progesterone receptor (PR) signaling pathway (AID 1346795; active = well fitted inhibition curve with a large enough effect in the signal ratio in the repeat runs, not every such curve was filed as active; the % refers to the signal ratio; note: potency is the fitted concentration of half-maximal effect)
# Outline: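 Antagonist mode with agonist R5020 at 1 nM final and 16 hr incubation at 37C. Reporter was beta-lactamase driven by UAS in HEK293T (PR-UAS-bla), 2% charcoal-stripped serum; signal from LiveBLAzer FRET substrate, 2 hr at room temperature.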
# [3] = qHTS assay to identify small molecule antagonists of the progesterone receptor (PR) signaling pathway - cell viability counter screen (AID 1346798); note: series mostly up to about 92 µM; nearly all actives have a fitted effect of over 50% in size
# Outline: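 Cytotoxicity read as CellTiter-Glo luminescence (30 min, room temperature) in the same wells as the beta-lactamase readout. HEK293T PR-UAS-bla cells in charcoal-stripped 2% FBS received compound and R5020, then 16 h at 37C, 5% CO2.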
# [4] = qHTS assay to identify small molecule agonists of the progesterone receptor (PR) signaling pathway - cell viability counter screen (AID 1346799; calls by dose curve; note: nearly all actives have a fitted effect of over 45% in size)
# Outline: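 Cytotoxicity measured by CellTiter-Glo luminescence (30 min, RT) in the same wells as the PR beta-lactamase agonist read. Those HEK293T cells had 16 h compound treatment at 37 C in 2% charcoal-stripped FBS medium.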
# [5] = qHTS assay to identify small molecule antagonists of the TGF-beta/Smad signaling pathway - cell viability counter screen (AID 1346824); note: nearly all actives have a fitted effect of over 50% in size
# Outline: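 SBE-bla HEK 293T cells were plated overnight at 37 C, then given compounds in DMSO plus TGF-beta1 (added as 0.25 ng/mL solution) for 5 hr. After the bla read, CellTiter-Glo was added to the same wells and luminescence read after 30 min at room temperature.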
# [6] = qHTS assay to identify small molecule agonists of the TGF-beta/Smad signaling pathway - cell viability counter screen (AID 1346829); note: top concentration of the series differs between compounds; nearly all actives have a fitted effect of over 45% in size
# Outline: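 CellTiter-Glo luminescence readout; SBE-bla HEK 293T cells, overnight plating, compound 5 hr at 37 C/5% CO2, then bla substrate 2 hr RT, then CellTiter-Glo 30 min RT.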
# [7] = qHTS assay to identify small molecule agonists of the TGF-beta/Smad signaling pathway (AID 1346859; active = well fitted activation curve with a large enough effect in the signal ratio in the repeat runs, not every such curve was filed as active; the % refers to the signal ratio; note: series mostly up to about 77 µM)
# Outline: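 Fluorescence (ex 405 nm; em 460 and 530 nm) was read 2 h after LiveBLAzer FRET substrate at RT. The preceding compound treatment of overnight-plated SBE-bla HEK293T cells lasted 5 h at 37 C.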
# [8] = molecular target: Thyrotropin-releasing hormone receptor (Homo sapiens) (UniProt P34981); assay: qHTS assay to identify small molecule antagonists of the thyrotropin-releasing hormone receptor (TRHR) signaling pathway (AID 1346877; active = well fitted inhibition curve with a large enough effect in the repeat runs, not every such curve was filed as active; note: series mostly up to about 51 µM)
# Outline: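 Cells (TRHR-HEK293) are plated and kept 18 h at 37 °C/5% CO2. A calcium-sensitive dye is added for 2 h, compound follows for 5 min at room temperature, and TRH is then given at 1 nM final.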
# [9] = molecular target: Thyrotropin-releasing hormone receptor (Homo sapiens) (UniProt P34981); assay: qHTS assay to identify small molecule agonists of the thyrotropin-releasing hormone receptor (TRHR) signaling pathway (AID 1346891; calls by dose curve; note: series mostly up to about 58 µM)
# Outline: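 Agonist-mode intracellular calcium readout: kinetic fluorescence over 3 min at 1 s intervals after compound addition to TRHR-HEK293 cells (18 h seeded, 2 h dye-loaded at 37 C). Fifteen concentrations, triplicates.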
# [10] = Human pregnane X receptor (PXR) small molecule agonists, qHTS cell viability counter screen (AID 1346977); note: nearly all actives have a fitted effect of over 50% in size; note: potency is the fitted concentration of half-maximal effect
# Outline: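 Same-well viability read: CellTiter-Fluor added after 23 hr compound exposure, fluorescence measured 1 hr later. Cells were PXR-Luc HepG2 seeded at 2,000/well in 5% charcoal-stripped FBS medium, rested 5 hr before dosing at 37 C.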
# Chain of Progesterone receptor (Homo sapiens) (P06401 whole entry, looked up): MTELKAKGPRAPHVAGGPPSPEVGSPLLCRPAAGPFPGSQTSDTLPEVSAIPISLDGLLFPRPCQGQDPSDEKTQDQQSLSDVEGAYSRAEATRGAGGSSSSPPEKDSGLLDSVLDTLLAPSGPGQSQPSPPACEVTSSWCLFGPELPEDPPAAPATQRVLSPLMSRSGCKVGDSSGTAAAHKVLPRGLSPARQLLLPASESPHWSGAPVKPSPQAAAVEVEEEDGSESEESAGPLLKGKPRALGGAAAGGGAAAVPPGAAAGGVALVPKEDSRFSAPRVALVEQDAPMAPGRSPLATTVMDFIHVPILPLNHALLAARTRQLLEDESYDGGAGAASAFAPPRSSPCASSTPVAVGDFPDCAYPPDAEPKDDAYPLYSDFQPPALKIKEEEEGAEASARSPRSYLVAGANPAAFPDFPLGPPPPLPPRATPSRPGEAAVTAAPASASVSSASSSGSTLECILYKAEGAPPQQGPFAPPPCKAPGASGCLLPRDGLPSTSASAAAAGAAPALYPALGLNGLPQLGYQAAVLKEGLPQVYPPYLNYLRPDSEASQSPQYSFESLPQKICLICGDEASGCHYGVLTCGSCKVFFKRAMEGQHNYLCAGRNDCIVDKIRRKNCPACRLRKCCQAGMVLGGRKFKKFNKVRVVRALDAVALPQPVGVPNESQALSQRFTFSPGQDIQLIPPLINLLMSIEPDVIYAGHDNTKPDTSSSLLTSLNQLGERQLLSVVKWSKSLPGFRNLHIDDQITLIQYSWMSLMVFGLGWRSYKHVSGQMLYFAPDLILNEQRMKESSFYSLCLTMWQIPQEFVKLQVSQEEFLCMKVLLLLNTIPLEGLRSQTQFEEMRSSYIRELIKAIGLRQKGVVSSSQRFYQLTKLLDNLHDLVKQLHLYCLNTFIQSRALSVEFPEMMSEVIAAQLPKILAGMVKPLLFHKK
# Chain of Thyrotropin-releasing hormone receptor (Homo sapiens) (P34981 whole entry, looked up): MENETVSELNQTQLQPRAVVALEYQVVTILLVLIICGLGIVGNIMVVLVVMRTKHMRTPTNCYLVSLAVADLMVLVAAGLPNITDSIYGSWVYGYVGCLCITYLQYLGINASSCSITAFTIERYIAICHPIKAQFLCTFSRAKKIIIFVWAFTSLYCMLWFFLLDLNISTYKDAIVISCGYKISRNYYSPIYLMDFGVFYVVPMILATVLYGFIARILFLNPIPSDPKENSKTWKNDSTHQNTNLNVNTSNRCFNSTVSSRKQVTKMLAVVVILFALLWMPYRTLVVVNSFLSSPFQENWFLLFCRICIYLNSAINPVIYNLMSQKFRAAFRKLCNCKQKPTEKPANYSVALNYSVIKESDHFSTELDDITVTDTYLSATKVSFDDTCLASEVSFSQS
compound,measurement,setting,value
CC(C)CC=O,outcome,[1],inactive
same,Potency,[2],inactive
same,Potency,[3],inactive
same,Potency,[4],inactive
same,Potency,[5],inactive
same,Potency,[6],inactive
same,outcome,[7],inactive
same,outcome,[8],inactive
same,Potency,[9],inactive
same,Potency,[10],inactive
CCCCCCCCCCCCCCCCCBr,activation,[1],-0.0997% [at 19 µM]
same,"activity change, negative = inhibition",[2],0.192% [at 18.9 µM]
same,"activity change, negative = cytotoxicity",[3],-0.341% [at 18.9 µM]
same,"activity change, negative = cytotoxicity",[4],10.6% [at 19 µM]
same,"viability change, negative = cytotoxic",[5],1.56% [at 15.8 µM]
same,"activity change, negative = cytotoxicity",[6],0.567% [at 15.8 µM]
same,activation,[7],2.19% [at 15.8 µM]
same,"activity, negative = inhibition",[8],-2.78% [at 10.5 µM]
same,activation,[9],-0.232% [at 11.8 µM]
same,"activity change, negative = cytotoxicity",[10],1.63% [at 19 µM]
C=C(C)C(=O)OCCN(C)C,outcome,[1],inactive
same,Potency,[2],inactive
same,Potency,[3],inactive
same,Potency,[4],inactive
same,Potency,[5],inactive
same,Potency,[6],inactive
same,outcome,[7],inactive
same,outcome,[8],inactive
same,Potency,[9],inactive
same,Potency,[10],inactive
CCCCCCc1ccc(N)cc1,outcome,[1],inactive
same,Potency,[2],inactive
same,Potency,[3],inactive
same,Potency,[4],inactive
same,Potency,[5],inactive
same,Potency,[6],inactive
same,outcome,[7],inactive
same,outcome,[8],inactive
same,Potency,[9],inactive
same,Potency,[10],inactive
O=CNc1ccccc1,outcome,[1],inactive
same,Potency,[2],inactive
same,Potency,[3],inactive
same,Potency,[4],inactive
same,Potency,[5],inactive
same,Potency,[6],inactive
same,outcome,[7],inactive
same,outcome,[8],inactive
same,Potency,[9],inactive
N#CCCNCCC#N,outcome,[1],inactive
same,Potency,[2],inactive
same,Potency,[3],inactive
same,Potency,[4],inactive
same,Potency,[5],inactive
same,Potency,[6],inactive
same,outcome,[7],inactive
same,Potency,[9],inactive
same,Potency,[10],inactive
CC(Cc1cccc(C(F)(F)F)c1)NCCOC(=O)c1ccccc1 (stereo not given),outcome,[1],inactive
same,Potency,[2],inactive
same,Potency,[3],inactive
same,Potency,[4],inactive
same,Potency,[5],inactive
same,Potency,[6],inactive
same,outcome,[7],inactive
CN1CCN(C2=Nc3cc(Cl)ccc3Nc3ccccc32)CC1,outcome,[1],inactive
same,Potency,[2],23.7 µM (active)
same,Potency,[3],inactive
same,Potency,[4],inactive
same,Potency,[5],inactive
same,Potency,[6],inactive
same,outcome,[7],inactive
same,outcome,[8],inactive
same,Potency,[9],inactive
same,Potency,[10],23.7 µM (active)
CC(=O)OCCc1ccccc1,outcome,[1],inactive
same,Potency,[2],inactive
same,Potency,[3],inactive
same,Potency,[4],inactive
same,Potency,[5],inactive
same,Potency,[6],inactive
same,outcome,[7],inactive
same,outcome,[8],inactive
same,Potency,[9],inactive
same,Potency,[10],inactive
N#CCc1cccc(C(F)(F)F)c1,outcome,[1],inactive
same,Potency,[2],inactive
same,Potency,[3],inactive
same,Potency,[4],inactive
same,Potency,[5],inactive
same,Potency,[6],inactive
same,outcome,[7],inactive
same,outcome,[8],inactive
same,Potency,[9],inactive
same,Potency,[10],inactive
NCc1ccccc1,outcome,[1],inactive
same,Potency,[2],inactive
same,Potency,[3],inactive
same,Potency,[4],inactive
same,Potency,[5],inactive
same,Potency,[6],inactive
same,outcome,[7],inactive
same,outcome,[8],inactive
same,Potency,[9],inactive
same,Potency,[10],inactive
O=C(O)/C=C/c1cnc[nH]1,outcome,[1],inactive
same,Potency,[2],inactive
same,Potency,[3],inactive
same,Potency,[4],inactive
same,Potency,[5],inactive
same,Potency,[6],inactive
same,outcome,[7],inactive
same,outcome,[8],inactive
same,Potency,[9],inactive
same,Potency,[10],inactive
